Assay results as given in PubChem BioAssay (NCI).
The panel holds about 83,000 compounds, 20% with a hit somewhere; the sample as a whole holds those more often.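 Cells were grown in 96-well plates and exposed to the test compound at a single concentration for 48 hours; results are reported as percent growth, with values below 10 considered active.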 Active and inactive are the calls of the source.

test system: MDA-MB-468 breast; test: NCI-60 one-dose screen, 48 h (100 = growth as untreated, 0 = no growth, -100 = all killed); conditions: 10 µM unless noted

**Q.** `CCN(CCCOc1ccc2c(Nc3cc(CC(=O)Nc4cccc(F)c4)[nH]n3)ncnc2c1)CCOP(=O)(O)O` was tested. Which growth did it give?
**A.** 67.6% (inactive)

**Q.** With `CCCCCCCCCCCCCCCCCCOc1ccccc1CC(=O)OCC[N+]1(C)CCCCC1` as the compound, how does the growth read?
**A.** -10.3% (active)

**Q.** Which growth does the source give for `Oc1c(C(Nc2cccc3ccccc23)c2ccccc2)ccc2cccnc12` (configuration not stated) here?
**A.** 26.7% (inactive)

**Q.** With `Cc1ccc(S(=O)(=O)NCN2C(=O)c3ccccc3C2=O)cc1` as the compound, how does the growth read?
**A.** 93.6% (inactive)

**Q.** Which growth does the source give for `CCN1C2CCC1/C(=C\c1ccccc1)C(=O)/C2=C/c1ccccc1` here?
**A.** 16.1% (inactive)

**Q.** How did the growth turn out when `O=S(=O)(NCCCNc1nccc(-c2cn(-c3ccccc3)nc2-c2ccc(Cl)c(O)c2)n1)c1ccccc1` was run?
**A.** 59.7% (inactive)

**Q.** `COc1cc2nc(SCc3cc(OC)c(OC)c(OC)c3)n(Cc3ccccc3)c(=O)c2cc1OC` was tested. Which growth did it give?
**A.** -10.1% (active)

**Q.** Which growth does the source give for `O=C1CC(c2cccc(-c3cccnc3)c2)=Nc2ccc(Br)cc2N1` here?
**A.** 10.5% (inactive)

**Q.** `CC(CC(=O)c1ccccc1)c1ccccc1` (configuration not stated) was tested. Which growth did it give?
**A.** 96.5% (inactive)

**Q.** For `COc1ccc(-c2nc3cc(Cl)c(Cl)cc3n2CC(=O)N=Nc2c(O)[nH]c3ccc(Cl)cc23)cc1`, which growth is on record?
**A.** -40.1% (active)

**Q.** How did the growth turn out when `COc1ccc2occ(C3=C(c4c[nH]c5ccccc45)C(=O)NC3=O)c2c1` was run?
**A.** -2.93% (active)

**Q.** How did the growth turn out when `O=C1Nc2ccccc2SC1C1SC(=S)N(Cc2ccccc2)C1=O` (configuration not stated) was run?
**A.** 31.4% (inactive)

**Q.** For `Cc1ccc2nc(NC(=O)CSC(=S)N3CCN(c4ccccc4)CC3)sc2c1`, which growth is on record?
**A.** 101% (inactive)

**Q.** Which growth does the source give for `COc1cc(-c2c3sc(=O)[nH]c3nc3c2c(=O)[nH]n3C(C)C)cc2c1OCO2` here?
**A.** 92.3% (inactive)

**Q.** How did the growth turn out when `C=C(C)[C@@H]1C[C@@H]2Cc3cc(F)ccc3N1O2` was run?
**A.** 104% (inactive)

**Q.** For `COc1ccccc1Nc1nc2c(s1)C1=CC[C@H]3[C@@H]4CC[C@H]([C@H](C)CCCC(C)C)[C@@]4(C)CC[C@@H]3[C@@]1(C)CC2`, which growth is on record?
**A.** 113% (inactive)

**Q.** How did the growth turn out when `CC(C)c1ccc(C(=O)Nc2sc3c(c2C#N)CCC(=O)C3)cc1` was run?
**A.** -45.7% (active)

**Q.** How did the growth turn out when `Cc1sc2nc(NCCc3c[nH]c4ccc(Cl)cc34)[nH]c(=O)c2c1C` was run?
**A.** 4.19% (active)

**Q.** With `C=C(C)C(C(=O)OCC)(C(=O)OCC)C(C)C` as the compound, how does the growth read?
**A.** 109% (inactive)

**Q.** For `NS(=O)(=O)c1ccc(Nc2nc(Nc3ccccc3)nc3nnc(SCC(=O)NC4CCCCC4)n23)cc1`, which growth is on record?
**A.** 104% (inactive)

**Q.** For `c1ccc2[nH]c(SSc3nc4ncncc4[nH]3)nc2c1`, which growth is on record?
**A.** 11.3% (inactive)

**Q.** Which growth does the source give for `CCCCCCCCCCCCOC(=O)/C=C\C(=O)NC(N)=O` here?
**A.** 82.1% (inactive)

**Q.** For `CO[C@H]1C[C@@H]2CC[C@@H](C)[C@@](O)(O2)C(=O)C(=O)N2CCCC[C@H]2C(=O)O[C@H]([C@H](C)C[C@@H]2CC[C@@H](O)[C@H](OC)C2)CC(=O)[C@H](C)/C=C(\C)[C@@H](O)[C@@H](OC)C(=O)[C@H](C)C[C@H](C)\C=C/C=C/C=C/1C`, which growth is on record?
**A.** 1.57% (active)

**Q.** Which growth does the source give for `Nc1ncnc2c1N=C(c1ccc3c(c1)OCO3)CC(c1cccc(Nc3ccnc4cc(Cl)ccc34)c1)N2` (configuration not stated) here?
**A.** 33.2% (inactive)

**Q.** Which growth does the source give for `[O-]/[N+](=C\c1ccc(-n2cc(Cc3ccccc3Cc3cn(-c4ccc(/C=[N+](/[O-])c5ccccc5)cc4)nn3)nn2)cc1)c1ccccc1` here?
**A.** 96.6% (inactive)

**Q.** Which growth does the source give for `COc1ccc(/C=C/C(=O)N2CCC(O)CC2)cc1OC1CCCC1` here?
**A.** 114% (inactive)

**Q.** With `CC(C)=CCc1ccc(O)c(=O)cc1C(C)C` as the compound, how does the growth read?
**A.** -24.2% (active)

**Q.** Which growth does the source give for `CC1CCC(C(C)C)C(NNC(N)=O)C1` (configuration not stated) here?
**A.** 94.9% (inactive)

**Q.** With `O=C1N=c2cc3c(cc2=C/C1=C/c1sc(=S)n(CCc2ccc(O)cc2)c1O)OCCO3` as the compound, how does the growth read?
**A.** 42.5% (inactive)

**Q.** Which growth does the source give for `COc1cccc(-c2nc3sccn3c2-c2ccnc(NCCNS(=O)(=O)c3cccc(F)c3)c2)c1` here?
**A.** 25.6% (inactive)

**Q.** Which growth does the source give for `CN(C)c1nc2c([nH]1)c(=O)n(C)c(=O)n2C` here?
**A.** 101% (inactive)

**Q.** `CC(=O)c1cc(O)ccc1O` was tested. Which growth did it give?
**A.** 98.3% (inactive)

**Q.** Which growth does the source give for `COc1cc2c(cc1OC)C(Sc1ccc(F)cc1)c1c(nc(N)c(C#N)c1N)O2` (configuration not stated) here?
**A.** -56.4% (active)

**Q.** How did the growth turn out when `Cc1nc2ccccc2n1-c1ncnc2c1CC(C)c1ccccc1N2C` (configuration not stated) was run?
**A.** 80.9% (inactive)

**Q.** How did the growth turn out when `Cc1c(CN(C)C)cc(C(C)C)cc1C(C)C` was run?
**A.** 100% (inactive)

**Q.** Which growth does the source give for `CCOC(=O)c1sc(-c2ccc(OS(=O)(=O)C[C@]34CCC(CC3=O)C4(C)C)c(C=O)c2)nc1C` here?
**A.** 3.2% (active)

**Q.** Which growth does the source give for `C=CCN(CC=C)C(=O)[C@H](CC)[C@@H]1CC[C@@H](C)[C@@H]([C@H](C)[C@@H](O)[C@@H](C)C(=O)[C@H](CC)C2O[C@]3(C=C[C@@H](O)[C@]4(CC[C@@](C)([C@H]5CC[C@](O)(CC)[C@H](C)O5)O4)O3)[C@H](C)C[C@@H]2C)O1` (some centres not stated) here?
**A.** -19.1% (active)
